PAX8 reporter: inhibitors of PAX8-driven TPO luciferase reporter, primary screen, RMG-I cells, single concentration | SteadyGlo, 24 h | 360,000 compounds, 1.2% hits | inhibition, % at 12.6 µM;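 active = mean replicate inhibition at least 60% with every replicate also reaching 60%; inconclusive = only one of the two criteria is met; inactive = mean below 60% and not all replicates reaching 60%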;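 also: luciferase light reporting Pax8 driven TPO promoter activity; plate controls were median of neutral control wells for no effect and mitoxantrone controls for full effect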
MITF TRPM1 inh: inhibitors of MITF-dependent TRPM1 promoter reporter, primary screen, cell-based, SK-MEL-5, single point, luciferase; SK-MEL-5 TRPM1 promoter luciferase, 24 h; inhibition, % at 12.5 µM; 330,000 compounds, 0.83% hits; AID 488899, 2010;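 active = mean inhibition across replicates of 60% or more, whatever share of single replicates reaches that level; inconclusive = some that reach 60%, reason not given; inactive = mean inhibition across replicates below 60%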
EBV LMP1 NFkB: EBV LMP1-driven NF-kappaB luciferase reporter inhibitors, primary screen, cell-based, luminescence, single point; LMP1-induced NF-kappaB luciferase reporter cells; inhibition, % at 12.5 µM; 350,000 compounds, 0.69% hits; AID 504558, 2011; in the data active = inhibition above about 41%; inconclusive = no clear call, values can overlap the other calls;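 also: 0% = neutral control wells and 100% = reference inhibitor control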
Shn3 3UTR inh: reduction of Shn3 3'UTR firefly luciferase signal, primary screen, Schnurri-3 inhibitor project, cell-based, Clone20 osteoblasts, set 2; inhibition, % at 12.5 µM; AID 588674, 2011; Clone20 osteoblast Shn3 3'UTR firefly luciferase, 24 h; 360,000 compounds, 0.52% hits;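 active = mean inhibition of at least 75% with every replicate also reaching 75%; inconclusive = mean inhibition at least 75% but some replicate below; inactive = mean inhibition below 75%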;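 also: 0% = median of neutral control wells and 100% = pilot-screen positive control compound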
HIF-2a block: HIF-2a reporter inhibitors, primary screen, luminescence, 786-0 RCC cells; 786-0 RCC cells HIF-2a reporter, luciferase luminescence, overnight; inhibition, % at 18.8 µM; 360,000 compounds, 0.72% hits; AID 624352, 2012;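 active = inhibition of the luminescence signal of 40% or more relative to plate controls, in a single-dose primary screen at 18.75 µM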
Peg3 prom inh: Peg3 promoter-driven luciferase inhibitors, primary screen, cell-based, HeLa, luciferase luminescence. HeLa PEG-Prom luciferase reporter, overnight. inhibition, % at 20 µM. 360,000 compounds, 1.7% hits;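 active = inhibition of at least 50% at 20 µM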
* = called active by the depositor; ? = inconclusive; nt = not tested or not shown. A selection: hits, their analogues and other compounds. The true share with any hit is near 2.8%.

SMILES	PAX8 reporter	MITF TRPM1 inh	EBV LMP1 NFkB	Shn3 3UTR inh	HIF-2a block	Peg3 prom inh
CCN1CCN(Cc2ccc(NC(=O)c3ccc(C)c(NC(=O)c4ccno4)c3)cc2C(F)(F)F)CC1	-16	-6	47*	18	12	18
Cc1cc(-n2c(SCC(=O)NCCC3=CCCCC3)nc3n[nH]c(C)c3c2=N)ccc1Cl	88*	56	7	65	17	45
C[C@H]1CN([C@@H](C)CO)S(=O)(=O)c2ccc(C#Cc3ccncc3)cc2O[C@H]1CN(C)C(=O)C1CCCCC1	76*	nt	nt	nt	nt	nt
O=C(C(=O)c1cccnc1)c1cccnc1	6	-3	1	15	8	5
O=C(C=C(O)c1ccc(Cl)cc1)C(=O)NNC(=O)C(O)(c1ccccc1)c1ccccc1	12	7	-1	98*	8	2
c1ccc(-c2ccc(-c3nc(-c4ccccn4)no3)cc2)cc1	nt	nt	83*	83*	83*	97*
Brc1ccc(-c2csc(N3CCOCC3)n2)cc1	-212	-75	-42	-57	-366	-345
COc1cccc(-c2cnc3c(NC=O)cc(-c4ccccc4)cn23)c1	32	nt	nt	3	-61	4
CC(C)NC(=O)Nc1ccc2c(c1)C(=O)N([C@H](C)CO)C[C@@H](C)[C@@H](CN(C)S(=O)(=O)c1ccc(F)cc1)O2	-11	nt	nt	nt	nt	nt
Cc1noc(C)c1S(=O)(=O)N(C)C[C@@H]1Oc2ccc(NS(=O)(=O)c3cccs3)cc2CC(=O)N([C@@H](C)CO)C[C@H]1C	-1	nt	nt	nt	nt	nt
C[C@@H]1CN([C@@H](C)CO)C(=O)Cc2cc(NS(=O)(=O)c3ccc(Cl)cc3)ccc2O[C@@H]1CN(C)CC1CCCCC1	106*	nt	nt	nt	nt	nt
CNC(=O)C[C@H]1CC[C@H]2[C@@H](COC[C@@H](O)CN2C(=O)c2ccccn2)O1	0	nt	nt	nt	nt	nt
O=C(On1c(-c2ccccc2)nc2ccccc2c1=O)c1ccco1	nt	16	19	-2	-5	27
C[C@@H]1CCCCO[C@@H](CN(C)Cc2ccc(Cl)c(Cl)c2)[C@@H](C)CN([C@@H](C)CO)C(=O)c2cc(NS(=O)(=O)c3ccc(Cl)cc3)ccc2O1	29	nt	nt	nt	nt	nt
CCCC#Cc1ccc2c(c1)O[C@H](CN(C)Cc1ccccc1)[C@@H](C)CN([C@H](C)CO)S2(=O)=O	80*	nt	nt	nt	nt	nt
COC(=O)CSc1nc(-c2ccc(F)cc2)cc(C(F)(F)F)n1	nt	-1	-1	-10	13	0
CCCCN(CCCNC(=O)c1ccc(CS(=O)(=O)c2c(Cl)cccc2Cl)o1)Cc1ccccc1	12	-15	0	14	11	-1
Cc1cc(C)n(S(=O)(=O)c2cc(C(=O)O)c(Cl)cc2Cl)n1	nt	-12	4	-32	2	7
COc1ccc(C(=O)CCS(=O)(=O)c2ccc(C)cc2)cc1OC	96*	-3	-1	-24	22	59*
COC(=O)C1=C(C)N(Cc2cccc(C(F)(F)F)c2)C(=NCc2ccc(C(F)(F)F)cc2)NC1c1cccc(F)c1 (stereo not given)	74*	nt	nt	nt	nt	nt
COc1ccc(NC(=O)N(C)C[C@H]2Oc3cc(C#CCC(C)C)ccc3S(=O)(=O)N([C@H](C)CO)C[C@H]2C)cc1	72*	nt	nt	nt	nt	nt
O=[N+]([O-])c1cccc(/C=N/n2cnnc2)c1O	nt	15	5	6	-1	3
CO[C@H]1CN(C)C(=O)c2ccc(NC(=O)Nc3ccc(F)cc3)cc2OC[C@H](C)NC[C@H]1C	16	nt	nt	nt	nt	nt
CCOC(=O)c1ccc(N2C(=O)C=CC2=O)cc1	nt	41	67*	88*	95*	103*
C[C@@H]1CCCCO[C@H](CN(C)Cc2ccc(C(=O)O)cc2)[C@H](C)CN([C@@H](C)CO)C(=O)c2cc(NS(=O)(=O)c3cccs3)ccc2O1	3	nt	nt	nt	nt	nt
SMILES	PAX8 reporter	MITF TRPM1 inh	EBV LMP1 NFkB	Shn3 3UTR inh	HIF-2a block	Peg3 prom inh
COc1ccc(C#Cc2ccc([C@@H]3[C@H](CO)N4CCCCN(C(=O)Nc5cccc(F)c5)C[C@@H]34)cc2)cc1	76*	nt	nt	nt	nt	nt
CC(=O)c1c(C)oc2c1C(=O)c1ccccc1C2=O	10	79*	4	-5	17	42
C/C=C/c1ccc([C@H]2[C@@H](CO)N3C(=O)CN(Cc4ccccc4)C[C@@H]23)cc1	9	nt	nt	nt	nt	nt
C[C@@H]1CCCCO[C@@H](CN(C)Cc2ccc(C(F)(F)F)cc2)[C@H](C)CN([C@@H](C)CO)C(=O)c2cc(NC(=O)NC3CCCCC3)ccc2O1	78*	nt	nt	nt	nt	nt
C[C@@H]1CCCCO[C@H](CN(C)C)[C@@H](C)CN([C@H](C)CO)C(=O)c2cc(NS(=O)(=O)c3cn(C)cn3)ccc2O1	-11	nt	nt	nt	nt	nt
CCOC(=O)c1c[nH]c(=O)c(Br)c1O	6	1	61*	-12	24	7
CC(=O)Nc1ccc(OCC(O)CNC(C)C)cc1 (stereo not given)	-12	10	51*	-15	0	0
C/C=C/c1ccc2c(c1)O[C@@H](CN(C)Cc1ccccn1)[C@H](C)CN([C@H](C)CO)S2(=O)=O	1	nt	nt	nt	nt	nt
CC1(C)C2CC[C@]3(C)C(CC=C4[C@@H]5C[C@@](C)(CO)[C@@H](O)C[C@]5(C(=O)O)CC[C@]43C)[C@@]2(C)CC[C@@H]1O (stereo not given in full)	nt	nt	nt	3	4	13
Cc1ccc(S(=O)(=O)N(C)C[C@H]2OCCCC[C@H](C)Oc3ccc(NS(=O)(=O)c4ccccc4)cc3C(=O)N([C@H](C)CO)C[C@@H]2C)cc1	62*	nt	nt	nt	nt	nt
CCC(=O)N1CCN(c2ccc(NC(=O)c3ccco3)cc2Cl)CC1	-17	-27	-4	-30	-46	-54
CN1CCN(CCCNC(=O)c2ccc(/C=C3\Oc4ccccc4N(Cc4ccccc4F)C3=O)cc2)CC1	13	34	-6	3	4	69*
Cc1ccc(-c2ccc(/C=C3\C(=O)ON=C3c3ccccc3)o2)c([N+](=O)[O-])c1	nt	34	29	91*	95*	97*
CC[C@]1(c2ccccc2C)ON(c2ccccc2C(F)(F)F)C1=O	6	10	1	-6	12	36
